Experimental findings from PubChem BioAssay (NCI) are described below.

Each structure is given as a SMILES string. Compounds without any hit were thinned out: in the full panel of roughly 83,000, 20% have a hit.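 Percent growth is the endpoint: 0 to 100 indicates growth inhibition (40 means 60% inhibition), 0 means no net growth, and negative values indicate cell death.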 Values without a mark were called inactive. Activity calls are given as the source filed them. How the source made its calls: active means growth percent below 10; inactive means the rest.

Some test systems named below: DU-145 prostate; K-562 leukemia; MALME-3M melanoma; MDA-MB-231 breast; RXF 393 renal; SF-268 CNS; SF-295 CNS; SF-539 CNS; UACC-257 melanoma; M14 melanoma; HCT-15 colon; HT29 colon; SNB-75 CNS; SNB-19 CNS; U251 CNS; PC-3 prostate; SK-MEL-5 melanoma; UACC-62 melanoma; LOX IMVI melanoma; SK-MEL-28 melanoma.
What all share (test): NCI-60 one-dose screen, 48 h (100 = growth as untreated, 0 = no growth, -100 = all killed)
Conditions in all cases: 10 µM unless noted

For `Cn1c2ccccc2c2ssc(=S)c21`, the growth was 116% in the test with DU-145 prostate; 82.9% with K-562 leukemia; 81.9% with MALME-3M melanoma; 99.9% with MDA-MB-231 breast; 108% in the test with RXF 393 renal; 103% with SF-268 CNS. Further, the growth is 97.3% in the test with SF-295 CNS; 97.5% in the test with SF-539 CNS; 98.8% in the test on UACC-257 melanoma; 89.3% in the test on M14 melanoma; 92.1% with HCT-15 colon; 110% in the test on HT29 colon. In addition, the growth is 99.3% in the test with SNB-75 CNS; 100% in the test on SNB-19 CNS; 96.2% in the test with U251 CNS; 101% in the test on PC-3 prostate; 89.8% in the test on SK-MEL-5 melanoma; 95.8% in the test with UACC-62 melanoma. The results for the growth in the test with LOX IMVI melanoma and in the test with SK-MEL-28 melanoma were 91.9% and 108%, respectively.
Turning to `CC(/C=C/C=C(\C)[C@H](O)[C@H](C)C(=O)O[C@H]1C[C@H](C)C=C2C=C[C@@]3(C)O[C@@H](O)CC(=O)[C@]3(C)[C@H]21)=C\C=C\C(=O)O`, the growth in the test on DU-145 prostate was 4.82% (active); in the test with K-562 leukemia it was 5.89% (active); in the test with MALME-3M melanoma it was -57% (active); in the test with MDA-MB-231 breast, 19.8%; in the test with RXF 393 renal, -49.5% (active); with SF-268 CNS, 7.59% (active). Besides, the growth was 2.34% (active) in the test with SF-295 CNS; -15.9% (active) in the test with SF-539 CNS; 2.06% (active) in the test on UACC-257 melanoma; -51.3% (active) in the test on M14 melanoma; 17.3% with HCT-15 colon; 0.326% (active) with HT29 colon. Moreover, the growth with SNB-75 CNS was -14.2% (active); in the test with SNB-19 CNS, -0.761% (active); in the test on U251 CNS, -3.9% (active); with PC-3 prostate it was 7.61% (active); in the test on SK-MEL-5 melanoma, -69% (active); in the test with UACC-62 melanoma it was -32% (active). The results for the growth in the test with LOX IMVI melanoma and in the test with SK-MEL-28 melanoma were 6.81% (active) and -0.848% (active), respectively.
Turning to `COc1cc(/C=C\c2cc(/C=C\c3ccc(O)c(OC)c3)n(C(=O)CNc3ccccc3OC)n2)ccc1O`, the growth in the test with DU-145 prostate is 95.3%; with K-562 leukemia, 19.4%; with MALME-3M melanoma, 47.9%; in the test with MDA-MB-231 breast, 87%; with RXF 393 renal, 90.2%; in the test with SF-268 CNS it was 58.9%. Also, the growth in the test on SF-295 CNS is 85.1%; in the test on SF-539 CNS, 42%; in the test with UACC-257 melanoma it was 85.5%; in the test with M14 melanoma it was 35.4%; in the test on HCT-15 colon it was 56.3%; with HT29 colon, 109%. The growth in the test with SNB-75 CNS is 61.6%; in the test with SNB-19 CNS, 70.9%; in the test with U251 CNS it was 53.4%; in the test with PC-3 prostate, 64.2%; with SK-MEL-5 melanoma it was 44.8%; with UACC-62 melanoma, 79.1%. The figures for the growth in the test on LOX IMVI melanoma and in the test with SK-MEL-28 melanoma were 40.2% and 70%, respectively.
On to `NS(=O)(=O)c1ccc(-n2nc(-c3ccc(Cl)cc3)ccc2=O)cc1`, for which the growth was 102% in the test on DU-145 prostate; 45.9% with K-562 leukemia; 113% in the test with MALME-3M melanoma; 118% in the test on MDA-MB-231 breast; 95.6% with RXF 393 renal; 96.5% in the test on SF-268 CNS. The growth in the test with SF-295 CNS is -4.7% (active); in the test on SF-539 CNS, 84.4%; in the test with UACC-257 melanoma, 96.6%; in the test on M14 melanoma, 96.2%; in the test with HCT-15 colon it was 84.5%; in the test on HT29 colon it was 104%. Besides, the growth in the test with SNB-75 CNS was 86%; in the test with SNB-19 CNS, 86.8%; in the test with U251 CNS it was 104%; with PC-3 prostate, 85.6%; in the test on SK-MEL-5 melanoma it was 83.1%; in the test with UACC-62 melanoma, 61.4%. Moreover, the growth is 95.8% in the test with LOX IMVI melanoma and 90.3% in the test on SK-MEL-28 melanoma.
Regarding `OCc1cn(-c2ccc(Cl)cc2)nc1-c1ccc(O)cc1`, the growth with DU-145 prostate was 97%; in the test on K-562 leukemia, 88%; in the test with MALME-3M melanoma, 100%; in the test on MDA-MB-231 breast, 97.9%; with RXF 393 renal it was 107%; in the test on SF-268 CNS it was 78.6%. Besides, the growth with SF-295 CNS is 100%; with SF-539 CNS, 93.2%; in the test with UACC-257 melanoma, 108%; with M14 melanoma it was 95%; with HCT-15 colon, 93.7%; in the test with HT29 colon, 92.6%. In addition, the growth with SNB-75 CNS was 83.3%; in the test with SNB-19 CNS, 104%; in the test with U251 CNS it was 106%; in the test on PC-3 prostate it was 96.5%; in the test on SK-MEL-5 melanoma it was 95.4%; in the test with UACC-62 melanoma, 100%. Further, the growth is 92.2% with LOX IMVI melanoma and 108% with SK-MEL-28 melanoma.
In the case of `COc1ccc2c(c1)O/C(=C/c1ccc(OCC(=O)Nc3ccc(S(N)(=O)=O)cc3)cc1)C2=O`, the growth in the test on DU-145 prostate was 101%; with K-562 leukemia, 85.7%; in the test with MALME-3M melanoma, 111%; in the test with MDA-MB-231 breast, 94.7%; in the test on RXF 393 renal, 97.2%; in the test with SF-268 CNS, 94.8%. For the same compound, the growth in the test with SF-295 CNS was 106%; in the test on SF-539 CNS it was 97.7%; with UACC-257 melanoma, 102%; in the test on M14 melanoma, 102%; in the test with HCT-15 colon, 93.7%; with HT29 colon it was 102%. In addition, the growth in the test on SNB-75 CNS was 89.8%; with SNB-19 CNS, 92.1%; in the test with U251 CNS, 97.7%; in the test on PC-3 prostate it was 91%; in the test on SK-MEL-5 melanoma, 94.3%; in the test on UACC-62 melanoma, 88%. The growth in the test with LOX IMVI melanoma was 101%; with SK-MEL-28 melanoma, 108%.
Take `O=C1C(Cl)=C(Nc2cccc3cc4ccccc4nc23)C(=O)c2ccccc21`: the growth is 44% in the test on DU-145 prostate; 27.9% in the test with K-562 leukemia; 48.9% in the test with MALME-3M melanoma; 44% in the test with MDA-MB-231 breast; 65.2% in the test with RXF 393 renal; 45% in the test on SF-268 CNS. Besides, the growth in the test with SF-295 CNS was 53.8%; with SF-539 CNS, 40.7%; with UACC-257 melanoma it was 45.6%; with M14 melanoma, 56.4%; in the test on HCT-15 colon, 41.4%; in the test with HT29 colon it was 4.99% (active). The growth is 71.9% with SNB-75 CNS; 44.6% with SNB-19 CNS; 41.8% with U251 CNS; 42% in the test with PC-3 prostate; 69.5% in the test on SK-MEL-5 melanoma; 70.1% in the test with UACC-62 melanoma. Further, the growth in the test with LOX IMVI melanoma is 33.9%; in the test on SK-MEL-28 melanoma it was 102%.
In the case of `CCNc1ncnc2n[nH]nc12`, the growth with DU-145 prostate was 104%; in the test with K-562 leukemia, 97%; with MALME-3M melanoma it was 102%; in the test on MDA-MB-231 breast, 111%; in the test with RXF 393 renal, 112%; in the test on SF-268 CNS it was 99.5%. The growth was 95% with SF-295 CNS; 101% in the test with SF-539 CNS; 92.9% in the test on UACC-257 melanoma; 99.7% with M14 melanoma; 98.4% with HCT-15 colon; 100% in the test on HT29 colon. Moreover, the growth is 94.8% in the test on SNB-75 CNS; 96.4% in the test on SNB-19 CNS; 95.3% in the test with U251 CNS; 82.3% with PC-3 prostate; 98.7% in the test with SK-MEL-5 melanoma; 99.3% in the test with UACC-62 melanoma. In addition, the growth is 102% in the test with LOX IMVI melanoma and 107% in the test with SK-MEL-28 melanoma.
